Reference: PubChem BioAssay AID1963322 (National Center for Advancing Translational Sciences (NCATS), 2024)
Results filed as inconclusive are left out. A number with no mark means an inactive call. Calls of active or inactive are those of the source. Calls come from the whole dose curve.

What follows are compounds tested against cAMP-dependent protein kinase catalytic subunit alpha (Homo sapiens) (UniProt P17612) (assay: Protein Kinase A (PKA-HiBiT) SDR gain of signal screen). Details: PKA-HiBiT structural dynamics response (SDR), luminescence gain of signal; series mostly up to 32.9 µM; activity change, positive = signal gain: at the top concentration.
Procedure, shortened: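 Gain of luminescent signal after Nano-Glo HiBiT detection (10 min, RT) was the read-out. Beforehand, compounds were incubated 30 min at room temperature in the dark with 10 nM final PKA-N-HiBiT, with H-89 as positive control.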

SMILES	activity change, positive = signal gain [%]	Potency
CO[C@H]1/C=C/O[C@@]2(C)Oc3c(C)c(O)c4c(O)c(c(/C=N\N5CCN(C6CCCC6)CC5)c(O)c4c3C2=O)NC(=O)/C(C)=C\C=C\[C@H](C)[C@H](O)[C@@H](C)[C@@H](O)[C@@H](C)[C@H](OC(C)=O)[C@@H]1C	-45.8	–
CCOc1ccn(-c2ccc(F)cc2)c(=O)c1C(=O)Nc1ccc(Oc2ccnc(N)c2Cl)c(F)c1	–	0.813 µM (active)
COc1cc2c(cc1OC)-c1[nH]nc(Nc3cccc(F)c3)c1C2	5.36	–
CC1(C)OCCn2c1nc1c(N3CCOCC3)nc(-c3cnc(N)nc3)nc12	4.3	–
Cc1[nH]c(/C=C2\C(=O)Nc3ccc(S(=O)(=O)Cc4c(Cl)cccc4Cl)cc32)c(C)c1C(=O)N1CCC[C@@H]1CN1CCCC1	-38.9	–
CO[C@@H](C(=O)N1Cc2[nH]nc(NC(=O)c3ccc(N4CCN(C)CC4)cc3)c2C1)c1ccccc1	3.68	–
Cc1sc2c(c1C)C(c1ccc(Cl)cc1)=N[C@@H](CC(=O)Nc1ccc(OCCOCCOCCOCCNc3cccc4c3C(=O)N(C3CCC(=O)NC3=O)C4=O)cc1)c1nnc(C)n1-2 (some centres not stated)	4.85	–
O=S(=O)(/N=C/c1c(O)ccc2ccccc12)c1cccs1	11	–
COc1ccc(-n2c(SCC#N)nc3sc4c(c3c2=O)CCCC4)cc1	5.77	–
NC(=O)c1cccc(-c2cc(Nc3ccc(OC(F)(F)F)cc3)ncn2)c1	4.05	–
N#Cc1cccc(-c2c[nH]c3ncnc(N4CCOCC4)c23)c1	–	13.4 µM (active)
C[C@@H](NC(=O)c1ncnc(N)c1Cl)c1ncc(C(=O)Nc2cc(C(F)(F)F)c(Cl)cn2)s1	-1.83	–
C=CC(=O)N1CCC[C@@H](n2nc(-c3cccc(C(=O)Nc4ccc(C(C)C)c(C)c4)c3)c3c(N)ncnc32)C1	3.4	–
C=CC(=O)Nc1cccc(Oc2nc(Nc3ccc(N4CCN(C)CC4)cc3OC)ncc2Cl)c1	2.43	–
CN1CCN(c2ccc(Nc3ncc4cc(C#N)c(=O)n(C5CCCC5)c4n3)cc2)CC1	10.8	–
Nc1nc(NCCNc2ncc(-n3ccnc3)c(-c3ccc(Cl)cc3Cl)n2)ccc1[N+](=O)[O-]	-35.6	–
CN1CCN(CCOc2cc(OC3CCOCC3)c3c(Nc4c(Cl)ccc5c4OCO5)ncnc3c2)CC1	5.07	–
